Results on 22 molecules are retold here after PubChem BioAssay (NCI).

Assay [1] can be described thus: NCI Yeast Anticancer Drug Screen. Data for the rad50 strain (AID 155).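 Further: 0% = growth of vehicle-only cultures of the same strain.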 The settings on record: S. cerevisiae rad50 strain growth inhibition, stronger effect = higher value. Put shortly: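 Inhibition values express reduced yeast growth in compound-treated cultures relative to vehicle-treated controls.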
Assay [2] in a line: NCI Yeast Anticancer Drug Screen. Data for the mec2-1 strain (AID 157). The settings on record: S. cerevisiae mec2-1 strain, stronger effect = higher value. Put shortly:
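Strain: mec2-1 (DNA repair/cell cycle alteration). Compound exposure, then growth measured; inhibition expressed relative to vehicle.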

Assay [3] is described as follows: NCI Yeast Anticancer Drug Screen. Data for the sgs1 mgt1 strain (AID 161).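 Further: 0% = growth of cultures given vehicle only.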 As to conditions: S. cerevisiae sgs1 mgt1 strain, stronger effect = higher value. Put shortly:
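Mutant yeast exposed to compound; growth scored against vehicle-only wells.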

Assay [4] in a line: NCI Yeast Anticancer Drug Screen. Data for the cln2 rad14 strain (AID 165).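 Further: 0% = growth equal to vehicle treated cultures.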 As to conditions: S. cerevisiae cln2 rad14 strain, stronger effect = higher value. Put shortly:
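Compounds are applied to the cln2 rad14 yeast strain, and growth is then compared with that of vehicle-treated cultures to give inhibition.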

Assay [5] can be described thus: NCI Yeast Anticancer Drug Screen. Data for the bub3 strain (AID 167). As to conditions: S. cerevisiae bub3 mutant strain, stronger effect = higher value. Put shortly: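 Steps: expose the mutant yeast strain to compound; grow alongside vehicle-treated cultures; measure growth; express inhibition against the vehicle cultures.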
Assay [6] can be described thus: NCI Yeast Anticancer Drug Screen. Data for the mlh1 rad18 strain (AID 175). As to conditions: S. cerevisiae mlh1 rad18 strain growth inhibition, stronger effect = higher value. Put shortly: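 Read-out is yeast growth inhibition, calculated against vehicle-only controls. The compound was applied to a strain engineered with DNA damage repair alterations.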
The mark [7] stands for this setting: at 5.0 µM (retest, dose inferred, filed as 0.5).
Where [8] appears, read: at 50.0 µM (retest, dose inferred, filed as 5.0).

Molecules are shown by their SMILES. The panel holds about 79,000 compounds, 15% with a hit somewhere; the sample as a whole holds those more often. Unmarked numbers belong to inactive results. Calls of active or inactive are those of the source. No stated cut-off is given here; in the data, active means growth inhibition above about 70%; inactive means the rest.

As to `Cc1cc(C(=O)O)cc(C)c1N(C)C=O`, the growth inhibition in assay [1] (at 50.0 µM unless noted) was -0.8%; in assay [2] (at 50.0 µM unless noted), 6.25%; in assay [3] (at 50.0 µM unless noted), 3.15%; in assay [4] (at 50.0 µM unless noted) it was 2.35%; in assay [5] (at 50.0 µM unless noted), -1.05%.

Turning to `Cc1cccc2c(N3CCN(c4ccccc4)CC3)c3c(nc12)CCCCC3`, the growth inhibition in assay [1] (at 50.0 µM unless noted) was 11.4%; in assay [2] (at 50.0 µM unless noted) it was -22.7%; in assay [3] (at 50.0 µM unless noted), -12.3%; in assay [4] (at 50.0 µM unless noted), -3.05%; in assay [5] (at 50.0 µM unless noted), 3.2%.

In the case of `O=C(Cc1ccccc1)c1ccc(O)c(Cl)c1`, the growth inhibition was 20% in assay [1] (setting [7]); 99% (active) in assay [1] (setting [8]); 2% in assay [2] (setting [7]); 99% (active) in assay [2] (setting [8]); 18% in assay [3] (setting [7]); 99% (active) in assay [3] (setting [8]). For the same molecule, the growth inhibition in assay [4] (setting [7]) was 12%; in assay [4] (setting [8]) it was 96% (active); in assay [5] (setting [7]), 7%; in assay [5] (setting [8]), 99% (active); in assay [6] (setting [7]), -11%; in assay [6] (setting [8]) it was 97% (active).

Take `O=C(O)/C=C\C(=O)Nc1cccc2ccccc12`: the growth inhibition in assay [1] (setting [7]) is 4%; in assay [1] (setting [8]) it was 60%; in assay [2] (setting [7]), -1%; in assay [2] (setting [8]), 30%; in assay [3] (setting [7]) it was 7%; in assay [3] (setting [8]), 88% (active). In addition, the growth inhibition in assay [4] (setting [7]) is -1%; in assay [4] (setting [8]), 8%; in assay [5] (setting [7]), -1%; in assay [5] (setting [8]), 42%; in assay [6] (setting [7]), -35%; in assay [6] (setting [8]), 25%.

Consider `Oc1cccnc1Cl`, for which the growth inhibition was 12.9% in assay [1] (at 50.0 µM unless noted); -13.7% in assay [2] (at 50.0 µM unless noted); 17.4% in assay [3] (at 50.0 µM unless noted); 9.2% in assay [4] (at 50.0 µM unless noted); 13.7% in assay [5] (at 50.0 µM unless noted).

For `c1ccc(CN(Cn2cccn2)Cn2cccn2)nc1`, the growth inhibition in assay [1] (at 50.0 µM unless noted) is 7.15%; in assay [2] (at 50.0 µM unless noted), -9%; in assay [3] (at 50.0 µM unless noted), 23.1%; in assay [4] (at 50.0 µM unless noted) it was 23.9%; in assay [5] (at 50.0 µM unless noted) it was -0.4%.

On to `COC1=C2CC(C)CC(OC)C(O)C(C)/C=C(\C)C(OC(N)=O)C(OC)/C=C\C=C(/C)C(=O)NC(=C(/C=N/N3CCCCC3)C1=O)C2=O` (stereo not given), for which the growth inhibition in assay [1] (at 50.0 µM unless noted) was 17.4%; in assay [2] (at 50.0 µM unless noted), 10.3%; in assay [3] (at 50.0 µM unless noted) it was -13.9%; in assay [4] (at 50.0 µM unless noted), -15.7%; in assay [5] (at 50.0 µM unless noted) it was -12.8%.

On to `COc1ccc(N2C(=O)C/C(=C/c3ccc(C(C)C)cc3)C2=O)cc1`, for which the growth inhibition was 9.35% in assay [1] (at 50.0 µM unless noted); -0.05% in assay [2] (at 50.0 µM unless noted); 11.9% in assay [3] (at 50.0 µM unless noted); -60% in assay [4] (at 50.0 µM unless noted); -13.8% in assay [5] (at 50.0 µM unless noted).

For `CCCNC(=O)Oc1ccccc1C(=O)NCO`, the growth inhibition was -3.5% in assay [1] (at 50.0 µM unless noted); 0.4% in assay [2] (at 50.0 µM unless noted); -9.35% in assay [3] (at 50.0 µM unless noted); -14.1% in assay [4] (at 50.0 µM unless noted); 16.8% in assay [5] (at 50.0 µM unless noted).

Regarding `CCOc1ccc(/C=C(\C(=O)c2ccccc2)S(=O)(=O)c2ccc(OC)cc2)cc1OC`, the growth inhibition was 17.9% in assay [1] (at 50.0 µM unless noted); 45.5% in assay [2] (at 50.0 µM unless noted); 1.2% in assay [3] (at 50.0 µM unless noted); 5.8% in assay [4] (at 50.0 µM unless noted); 29.6% in assay [5] (at 50.0 µM unless noted).

For the molecule `C/C(=N\NC(=S)N1CCCCCC1)c1nccnc1C`, the growth inhibition in assay [1] (at 50.0 µM unless noted) was 85.7% (active); in assay [2] (at 50.0 µM unless noted), 90.5% (active); in assay [3] (at 50.0 µM unless noted), 89.7% (active); in assay [4] (at 50.0 µM unless noted), 86.5% (active); in assay [5] (at 50.0 µM unless noted), 87.4% (active).

Turning to `CN(C)C(C#CCO)c1ccccc1` (stereo not given), the growth inhibition in assay [1] (at 50.0 µM unless noted) was -30.5%; in assay [2] (at 50.0 µM unless noted) it was -13.2%; in assay [3] (at 50.0 µM unless noted), 1.45%; in assay [4] (at 50.0 µM unless noted) it was -3.55%; in assay [5] (at 50.0 µM unless noted) it was -9.7%.

As to `CC(=O)OC(C(=O)NNC(=O)OC(C)(C)C)c1ccccc1` (stereo not given), the growth inhibition is -35.6% in assay [1] (at 50.0 µM unless noted); -49.4% in assay [2] (at 50.0 µM unless noted); -38% in assay [3] (at 50.0 µM unless noted); -19.4% in assay [4] (at 50.0 µM unless noted); -13.4% in assay [5] (at 50.0 µM unless noted).

On to `C/C(N=NC(=S)N1CC2CCC(CC2)C1)=C1\C=CC=CN1O`, for which the growth inhibition in assay [1] (at 50.0 µM unless noted) is 80.3% (active); in assay [2] (at 50.0 µM unless noted) it was 85.7% (active); in assay [3] (at 50.0 µM unless noted), 82.2% (active); in assay [4] (at 50.0 µM unless noted), 69.5%; in assay [5] (at 50.0 µM unless noted), 78% (active).

On to `CCOC(=C\C(=O)NC)/C=C/c1ccc([N+](=O)[O-])cc1`, for which the growth inhibition is -5.75% in assay [1] (at 50.0 µM unless noted); 0.65% in assay [2] (at 50.0 µM unless noted); -6.1% in assay [3] (at 50.0 µM unless noted); -18.4% in assay [4] (at 50.0 µM unless noted); 5.85% in assay [5] (at 50.0 µM unless noted); -3.45% in assay [6] (at 50.0 µM unless noted).

In the case of `COS(=O)(=O)CC(O)(c1ccccc1)c1ccccc1`, the growth inhibition in assay [1] (at 50.0 µM unless noted) is 12.7%; in assay [2] (at 50.0 µM unless noted), -2.3%; in assay [3] (at 50.0 µM unless noted), 48.8%; in assay [4] (at 50.0 µM unless noted), -14.6%; in assay [5] (at 50.0 µM unless noted) it was -5.8%.

As to `CCOC(=O)c1ccc(N/C(C)=C/C(=O)OC)cc1`, the growth inhibition is 3.45% in assay [1] (at 50.0 µM unless noted); -8.4% in assay [2] (at 50.0 µM unless noted); 11.2% in assay [3] (at 50.0 µM unless noted); -20.7% in assay [4] (at 50.0 µM unless noted); 1.95% in assay [5] (at 50.0 µM unless noted).

As to `C=C1C(=O)OC2/C=C(\COC(C)=O)CCC(OC(C)=O)C3=CC(OC3=O)C12` (stereo not given), the growth inhibition in assay [1] (at 50.0 µM unless noted) is -0.4%; in assay [2] (at 50.0 µM unless noted), 10.4%; in assay [3] (at 50.0 µM unless noted), -22.2%; in assay [4] (at 50.0 µM unless noted), -6.5%; in assay [5] (at 50.0 µM unless noted) it was -30.1%.

`O=C1CCCC/C1=C/C=C/c1ccccc1`: the growth inhibition in assay [1] (at 50.0 µM unless noted) is 10.1%; in assay [2] (at 50.0 µM unless noted) it was 21.8%; in assay [3] (at 50.0 µM unless noted), 23.1%; in assay [4] (at 50.0 µM unless noted) it was -33.5%; in assay [5] (at 50.0 µM unless noted), -29.9%.

Regarding `CCOC(=O)C(C)N1C(=O)c2ccccc2C1=O` (stereo not given), the growth inhibition in assay [1] (at 50.0 µM unless noted) is 6.4%; in assay [2] (at 50.0 µM unless noted) it was -20.4%; in assay [3] (at 50.0 µM unless noted), -22%; in assay [4] (at 50.0 µM unless noted), 13.3%; in assay [5] (at 50.0 µM unless noted), 21.4%.

On to `O=CNNc1nn2cnnc2c2ccccc12`, for which the growth inhibition in assay [1] (at 50.0 µM unless noted) is -1%; in assay [2] (at 50.0 µM unless noted), 9.95%; in assay [3] (at 50.0 µM unless noted), -6.55%; in assay [4] (at 50.0 µM unless noted) it was 11.9%; in assay [5] (at 50.0 µM unless noted), -16.6%.

In the case of `CCOC(=O)c1cc([N+](=O)[O-])cnc1C`, the growth inhibition in assay [1] (at 50.0 µM unless noted) is 5.8%; in assay [2] (at 50.0 µM unless noted), 10%; in assay [3] (at 50.0 µM unless noted), -1.7%; in assay [4] (at 50.0 µM unless noted), 0.4%; in assay [5] (at 50.0 µM unless noted), 8.45%.
